Compound activity from PubChem BioAssay.
Rows were chosen to be rich in hits. Some 0.41% of all compounds tested hit in one or more screens of this group.
GAA inh: qHTS Assay for Inhibitors of Human alpha-Glucosidase as a Potential Chaperone Treatment of Pompe Disease | purified human GAA, 4-MU-alpha-glucoside fluorescence | Potency, µM (doses to about 76.9 µM), actives largely listed as inhibitors | hit rate 0.005% among 200,000 | AID 1466, 2008
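Endpoint fluorogenic read: 20 min room-temperature reaction of 4 nM human alpha-glucosidase with 400 uM 4-methylumbelliferyl-alpha-D-pyranoside, pH 5.0, quenched with 1M NaOH/1M glycine pH 10. AC50 from Hill modeling.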
GAA spleen mod: qHTS Assay for Inhibitors and Activators of Human alpha-Glucosidase From Spleen Homogenate | human spleen homogenate, 4-MU-alpha-glucoside fluorescence | Potency, µM (titrated, usually from 79.9 µM), most hits filed as inhibitors | hit rate 0.006% among 240,000 | AID 2112, 2009
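Human spleen homogenate (1 ug) with 4-methylumbelliferyl-alpha-D-glucopyranoside (1 mM final) in 50 mM citrate/phosphate pH 5.0, 0.01% Tween-20; 40 min at 37 C. Stopped at pH 10; 4-MU fluorescence Ex 365/Em 440 nm; AC50 by Hill fit.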
GLA spleen mod: qHTS Assay for Inhibitors and Activators of Human alpha-Galactosidase From Spleen Homogenate | human spleen homogenate, 4MU-alpha-Gal fluorescence, 40 min | Potency, µM (series often up to 80 µM), actives largely listed as inhibitors | hit rate 0.008% among 240,000 | AID 2107, 2009
Target sequence (P06280 32-429 limits assumed): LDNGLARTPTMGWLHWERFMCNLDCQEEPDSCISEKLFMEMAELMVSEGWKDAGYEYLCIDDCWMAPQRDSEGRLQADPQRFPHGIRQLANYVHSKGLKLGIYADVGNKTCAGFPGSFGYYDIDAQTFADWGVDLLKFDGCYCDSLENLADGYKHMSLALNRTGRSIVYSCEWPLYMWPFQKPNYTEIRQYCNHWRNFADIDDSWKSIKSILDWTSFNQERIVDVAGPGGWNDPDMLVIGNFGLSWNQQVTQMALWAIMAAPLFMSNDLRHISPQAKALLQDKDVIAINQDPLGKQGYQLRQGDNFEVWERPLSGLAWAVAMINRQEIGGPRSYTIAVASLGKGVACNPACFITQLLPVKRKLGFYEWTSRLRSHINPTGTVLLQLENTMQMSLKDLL
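Human spleen homogenate (1 ug) as enzyme source, 4-methylumbelliferyl-alpha-D-galactopyranoside 1 mM final, citrate/phosphate pH 5.0 with 0.01% Tween-20. Compounds 40 min at 37C, NaOH/glycine stop; fluorescence Ex 365/Em 440, Hill-fit AC50.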
GLA inh pH 4.5: qHTS Assay for Inhibitors of Human alpha-Galactosidase at pH 4.5. Alpha-galactosidase A (Homo sapiens), P06280. purified enzyme, 4-MU-alpha-Gal fluorescence, pH 4.5. activity change, negative = inhibition, % at 105 µM. 230,000 tested, under 10 active
N370S GC: qHTS Assay for Inhibitors and Activators of N370S glucocerebrosidase as a Potential Chaperone Treatment of Gaucher Disease | N370S GC spleen homogenate, 4MU-glucoside fluorescence | Potency, µM (doses to about 59.4 µM), actives largely listed as inhibitors | hit rate 0.092% among 330,000 | AID 2101, 2009
GAA glycogen mod: qHTS Assay for Inhibitors and Activators of Human alpha-Glucosidase Cleavage of Glycogen; recombinant GAA, glycogen substrate, Amplex Red glucose oxidase fluorescence; AID 2100, 2009; hit rate 0.38% among 300,000; Potency, µM (titrated, usually from 76.4 µM), most hits filed as inhibitors;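 note: the screen sought inhibitors and activators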
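Natural-substrate format: glycogen cleavage by 4 nM human enzyme, glucose read by Amplex Red coupling (Ex 573, Em 610 nm). Normalized to enzyme and no-enzyme controls.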
A number is an active result; . = inactive; ? = inconclusive; / = not tested or not shown; ! = not active in a repeat; [ ] = dose if it differs, or a comment. Calls come from the whole dose curve; as a rule, active = well fitted curve in the direction sought with a large enough effect; inconclusive = small, poorly fitted or top-dose-only effect, or another doubt; inactive = no such curve, though single readings can be large; an effect the other way counts as inactive or inconclusive.

SMILES | GAA inh | GAA spleen mod | GLA spleen mod | GLA inh pH 4.5 | N370S GC | GAA glycogen mod
CCc1ccc(NC(=S)Nc2cc(OC)c(NC(=O)C(C)C)cc2OC)cc1 | . | . | . | . | . | 12µM
O=C1/C(=C\c2ccc(O)c(O)c2)C(c2ccccc2)=NN1c1ccccc1 | . | . | . | . | . | 4µM
Nc1n[nH]c(-c2ccc(Br)cc2)c1Cl | ? | ? | . | . | . | 13µM
Nc1ccccc1Oc1ccccc1 | / | . | . | / | . | /
CCCC(=O)OC1(C(=O)CO)CCC2C3CCC4=CC(=O)CCC4(C)C3C(O)CC21C (configuration not stated) | / | . | . | . | . | /
OCCNc1nc(Nc2ccccc2)nc2ccccc12 | . | . | . | . | . | .
Nc1sc(-c2ccccc2)cc1C(=O)O | . | . | . | . | . | 25µM
COc1ccc(CNC(=O)Nc2cccs2)cc1OC | . | . | . | . | . | 10µM
COc1ccc2c(/C=N/NS(=O)(=O)c3ccc(C)cc3)c[nH]c2c1 | / | . | . | . | . | 8.91µM
CCOC(=O)c1cc(OC(=O)c2cc(OC)c(OC)c(OC)c2)n(-c2ccccc2)n1 | / | / | / | / | / | .
CC(=O)Nc1ccc(NC(C)=O)s1 | . | . | . | . | . | 8.9µM
CCOC(=O)Cc1csc(NC(=O)NC2(C(F)(F)F)Oc3ccc(Cl)cc3O2)n1 (configuration not stated) | . | . | . | . | . | 11.1µM
Cc1cc(C(=O)NNC(=S)Nc2ccccc2)nn1C | . | . | . | . | . | 3.5µM
O=Cc1c(NCc2ccco2)nc2ccccn2c1=O | . | . | . | . | . | .
CC(=O)n1c2ccccc2c2nc(NC(C)C)sc21 | . | . | . | . | . | .
COC(=O)C1CSc2[nH]c(=O)sc2C1c1ccc(OC)c(OC)c1 (configuration not stated) | . | . | . | . | . | 18µM
COc1ccc2c(c1)c(/C=N/Nc1nc3ccccc3[nH]1)c(C)n2C | ? | . | . | . | ? | 28µM
Cc1ccc(Nc2c(-c3ccsc3)nc3c(C)cccn23)cc1 | / | / | / | / | / | 11µM
C#CCOCCOCCOCCNc1nc(N2CCN(C(=O)CCCCCCCCCCNC(=O)[C@H]([C@@H](C)CC)n3cc(CCCCN=C(N)N)nn3)CC2)nc(N2CCN(C(=O)CCCCCCCCCCNC(=O)[C@H](CCCCN)n3cc(C)nn3)CC2)n1 | / | / | / | / | 15.8µM | /
COc1ccc(Cl)cc1NC(=S)N(CCCN1CCOCC1)Cc1cn(C)c2ccccc12 | . | . | . | . | 6.3µM | .
Cc1cccc(Nc2nc(-c3ccc(O)cc3O)cs2)n1 | / | / | / | / | . | 40µM
CCOC(=O)c1cccc(NC(=O)C(CC(C)C)N2Cc3ccccc3C2=O)c1 (configuration not stated) | / | / | / | / | / | .
Cc1cccc2cc(-c3nc4c(C)cccn4c3NCc3ccco3)c(=O)[nH]c12 | . | . | . | . | . | .
CCC(C)(C)C(=O)O[C@@H]1C[C@H](C)C=C2C=C[C@H](C)[C@@H](CC[C@H]3C[C@@H](O)CC(=O)O3)[C@H]21 | / | . | . | . | . | /
O=C1C2Sc3[nH]c(=O)sc3C(c3ccccc3)C2C(=O)N1c1ccc(Cl)cc1 (configuration not stated) | . | . | . | . | . | 28µM
SMILES | GAA inh | GAA spleen mod | GLA spleen mod | GLA inh pH 4.5 | N370S GC | GAA glycogen mod
CCN(CC)S(=O)(=O)c1ccc(NC(=O)CN(c2ccccc2)S(=O)(=O)N(C)C)cc1 | / | / | / | / | / | .
Nc1nc(-c2cccs2)c(NC(=O)c2ccccc2)s1 | . | . | . | . | . | 20µM
O=C(CCc1ccc(O)cc1)c1c(O)cc(O)cc1O | / | . | . | . | 18µM! | 31µM
CC(C)OCCCn1c(=O)c2ccccc2n2c(CCC(=O)N3CCN(c4ccccn4)CC3)nnc12 | / | / | / | / | 20µM | .
CCOc1ccc(CCNC(=O)c2ccc(Cn3c(=O)c4cccn4c4cccnc43)cc2)cc1 | / | / | / | / | / | .
N#C/C(=C\c1ccc(O)c(O)c1)C(=O)N1CCCC1 | . | . | . | . | . | 2.8µM
O=C1Nc2ccccc2N(O)N1c1ccc(Cl)cc1 | . | . | . | . | . | .
Cc1cc(C)nc(N/N=C/c2ccccc2)n1 | . | . | . | / | . | .
Cc1cccc(Nc2c(-c3ccc(N4CCOCC4)cc3)nc3ncccn23)c1 | . | . | . | . | . | 35µM
Cc1c(NC(C)c2cc(Cl)ccc2O)c(=O)n(-c2ccccc2)n1C (configuration not stated) | . | . | . | . | .[12.8 µM] | 11µM
Cc1cccn2c(=O)c(C=Nc3c(C)n(C)n(-c4ccccc4)c3=O)c(N3CCCC3)nc12 | . | . | . | . | . | 11.2µM
C/C(=N\NC(=O)CSCc1ccccc1Cl)c1cc(O)ccc1O | . | . | . | . | . | 35µM
C=CCn1c2ccccc2c2nnc(SCC(N)=O)nc21 | / | / | / | / | . | .
CCNc1ccc(S(=O)(=O)N(C)C)cc1NCC(=O)Nc1ccccc1F | ? | . | . | . | 10µM | ?
O=C1OCC(CO)(CO)N=C1NNc1ccc(Cl)c(Cl)c1 | . | . | . | . | . | 35µM
N#Cc1cc(-c2ccccc2)oc1/N=C/c1ccccc1O | . | . | . | . | . | ?
O=C1Cc2cc(S(=O)(=O)N3CCN(c4ccc(C(F)(F)F)cc4)CC3)ccc2N1 | / | / | / | / | / | .
CC1(C)C(c2cccs2)=[N+]([O-])C2(CCCCC/C2=N\NC(N)=S)N1O (configuration not stated) | . | . | . | . | . | 18µM
COc1ccccc1NC(=S)N(CCCN1CCOCC1)Cc1cn(C)c2ccccc12 | . | . | . | . | ? | .
N=c1c2c(-c3ccccc3)c(-c3ccccc3)n(Cc3ccco3)c2ncn1CCCN1CCOCC1 | . | . | . | . | . | .
CN(CCCC(=O)O)S(=O)(=O)c1ccc2c(c1)C(=O)c1cc(S(=O)(=O)N(C)CCCC(=O)O)ccc1-2 | / | / | / | / | . | 25µM
N=c1c2c(-c3ccccc3)c(-c3ccccc3)n(Cc3ccccc3)c2ncn1CCCn1ccnc1 | ? | . | . | . | 2.24µM | .
O=C(OCC(F)(F)F)[C@H](O)[C@@H](O)C(=O)OCC(F)(F)F | / | . | . | . | . | /
CCOC(=O)c1c(C)c(-c2ccccc2)n(CC(=O)Nc2cc(OC)cc(OC)c2)c1C | / | / | / | / | / | .
CSc1ccc(-c2nc3cccc(C)n3c2Nc2ccc(Cl)cc2)cc1 | / | / | / | / | / | 5.62µM
S=C(Nc1ccccc1)N1CCC(C2CCN(C(=S)Nc3ccccc3)CC2)CC1 | . | . | . | . | . | .
C[C@@]12CCC[C@H]1C1CC[C@H]3C[C@H](O)CC[C@]3(C)C1CC2 (some centres not stated) | / | . | . | / | . | /
O=C(OCCN=C1NS(=O)(=O)c2ccccc21)C1CC(=O)N(c2ccc3ccccc3c2)C1 (configuration not stated) | ? | . | . | . | 3.55µM | .
COc1cc2nc(SCc3ccc(C)cc3)n3nc(CCn4nc(C)cc4C)nc3c2cc1OC | / | / | / | / | / | .
CCN1C(C)=C(C(=O)OC)C(c2ccccc2)N2C(=O)[C@](O)(C(=O)OC)C(c3ccccc3)C(C(=O)c3ccccc3)=C12 (some centres not stated) | / | .[17.4 µM] | .[17.5 µM] | / | ? | /
